Exocytosis inh: LAMP-1 surface exposure blockers, TALL-104 cells – cell-based, flow cytometry, MLPCN library, primary screen; TALL-104 LAMP-1 surface exposure; cells stimulated with thapsigargin and PMA; 360,000 tested, 0.66% active; AID 651702, 2012; inhibition, % at 10 µM;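 active = inhibition above about 55%, limit read from the data; inconclusive = no clear call, values can overlap the other calls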
Myeloid diff 2: induction of myeloid progenitor differentiation, primary screen, cell-based, flow cytometry, MLPCN library | 360,000 tested, 1% active | calls only at 10 µM | ER-HoxA9 myeloid progenitors, lysozyme-GFP differentiation | AID 624256, 2012;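 active = normalized GFP-positive differentiation at or above the plate's own cutoff, the solvent-only control mean plus 3 SD; inconclusive = no clear call, values can overlap the other calls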;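 note: cells exposed to compound for four days before flow analysis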
ABCB6 inh MLPCN: ABCB6 transporter inhibitors, primary screen, K562-ABCB6 cells, flow cytometry, MLPCN library. AID 602162, 2011. 360,000 tested, 0.19% active. K562-ABCB6 porphyrin accumulation, 1 h; stronger effect = lower value. fluorescence ratio to DMSO, % at 10 µM. ATP-binding cassette sub-family B member 6 (Homo sapiens), Q9NP58;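 active = fluorescence ratio to DMSO below 75%, the collection mean minus 3 SD; inconclusive = too few cells collected in the well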;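 note: signal is porphyrin accumulated inside mitochondria; 100% equals median channel fluorescence of DMSO control wells; lower ratio means ABCB6 inhibition with less porphyrin fluorescence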
Target sequence (Q9NP58 whole entry, looked up): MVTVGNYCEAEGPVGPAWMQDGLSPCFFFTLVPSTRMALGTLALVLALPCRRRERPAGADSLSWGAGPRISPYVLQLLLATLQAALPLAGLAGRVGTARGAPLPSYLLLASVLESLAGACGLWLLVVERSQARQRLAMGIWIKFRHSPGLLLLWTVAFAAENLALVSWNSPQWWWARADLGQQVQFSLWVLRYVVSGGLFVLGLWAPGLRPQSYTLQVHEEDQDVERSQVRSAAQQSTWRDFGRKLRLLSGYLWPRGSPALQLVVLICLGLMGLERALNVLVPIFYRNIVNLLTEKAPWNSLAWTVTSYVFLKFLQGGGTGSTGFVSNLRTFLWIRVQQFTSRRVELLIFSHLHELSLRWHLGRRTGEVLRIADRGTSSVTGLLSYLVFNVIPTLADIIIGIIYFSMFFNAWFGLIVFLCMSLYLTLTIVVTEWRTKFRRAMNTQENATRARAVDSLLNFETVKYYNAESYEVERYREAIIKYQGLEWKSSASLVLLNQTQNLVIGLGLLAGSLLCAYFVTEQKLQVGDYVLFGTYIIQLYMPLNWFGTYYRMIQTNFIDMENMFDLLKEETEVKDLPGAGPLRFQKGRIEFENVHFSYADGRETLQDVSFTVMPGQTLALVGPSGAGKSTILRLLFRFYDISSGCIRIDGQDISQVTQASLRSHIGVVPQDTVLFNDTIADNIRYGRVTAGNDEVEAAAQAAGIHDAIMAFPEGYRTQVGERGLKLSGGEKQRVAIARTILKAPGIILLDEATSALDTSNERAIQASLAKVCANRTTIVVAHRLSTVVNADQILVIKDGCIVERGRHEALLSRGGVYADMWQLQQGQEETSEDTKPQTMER
Exocytosis CP01: inhibitors of lytic granule exocytosis, confirmation, TALL-104 cells, flow cytometry, Cherry Pick01; shares compounds with Exocytosis inh; LAMP-1 externalization; stimulated with PMA plus thapsigargin; inhibition, % at 10 µM; 1,500 tested, 11% active; AID 651954, 2012; in the data active = inhibition above about 60%;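 note: 0% = stimulated vehicle wells and 100% = unstimulated wells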
An asterisk follows results filed as active; i = inactive; ? = inconclusive; / = not tested or not shown. Most compounds without a hit are left out; they make up all but 1.8% or so of the library.

SMILES	Exocytosis inh	Myeloid diff 2	ABCB6 inh MLPCN	Exocytosis CP01
O=C(NCc1ccccc1Cl)c1cc(C(=O)C2CC2)c[nH]1	61*	i	87	-13
COCCNC(=S)N(CCc1c(C)[nH]c2ccc(Cl)cc12)Cc1cccs1	104*	i	91	5
O=C(Nc1ncccc1O)c1ccc(NS(=O)(=O)c2ccc3[nH]c(=O)[nH]c3c2)cc1	2	i	95	/
CN1CCN(C(CNC(=O)C(=O)Nc2ccc3c(c2)OCCO3)c2ccc(F)cc2)CC1 (stereo unspecified)	3	i	96	/
CC(=O)OC[C@]1(OC(C)=O)C[C@@]23CC[C@H]4[C@@](C)(CCC[C@@]4(C)C(=O)O)[C@@H]2CC[C@@H]1C3	-6	i	93	/
Cc1cc(C)c2c(N)c(C(=O)Nc3c(C)n(C)n(-c4ccccc4)c3=O)sc2n1	-4	i	103	/
COc1c(NC=O)c2c(c([N+](=O)[O-])c1OC)C(=O)OC2	0	i	102	/
Cc1ccc2c(Cl)cc(Cl)c(OCc3c(C)noc3C)c2n1	59*	i	96	-4
O=C1NC(c2ccccc2)=C(c2ccc3ccccc3n2)C(c2ccccc2)N1 (stereo unspecified)	-2	i	96	/
COc1nc(Nc2cccc(F)c2)nc(OC)n1	-8	i	91	/
CCN(C[C@H]1N[C@@](C)(C(=O)OC)[C@H]2C(=O)N(C)C(=O)[C@@H]12)S(=O)(=O)c1ccc(F)cc1	1	i	91	/
COc1ccc(C(=O)C2CCCN(Cc3c(F)ccc(F)c3F)C2)c(OC)c1 (stereo unspecified)	4	i	93	/
O=C(c1ccccc1-n1cccn1)N1CCc2c([nH]c3ccccc23)C1c1ccccn1 (stereo unspecified)	-2	i	101	/
Oc1ccccc1Nc1nc(NCc2ccco2)c2ccccc2n1	61*	i	93	89*
CCCN(CC(=O)Nc1ccccc1OC)C(C)C(=O)NC(C)CCc1ccccc1 (stereo unspecified)	70*	i	102	-5
CCOC(=O)CN1C(=O)CN(c2ccc(C)cc2)C1=O	-26	i	102	/
Oc1ccccc1C1CC(c2cccs2)=NC(c2cccc(Br)c2)N1 (stereo unspecified)	69*	i	102	-15
COc1cc(S(=O)(=O)Nc2ccccc2C(=O)N2CCCCC2)ccc1NC(C)=O	15	i	102	/
c1ccc(CN2CCCC3(CCCN(Cc4nc(COc5ccccc5)no4)C3)C2)cc1 (stereo unspecified)	60*	i	100	-4
CC1(C(=O)NS(=O)(=O)c2ccc(C#N)cc2)CCN1C(=O)Cc1ccsc1 (stereo unspecified)	-3	i	99	/
CCc1ccc(NC(=O)CSCCO)cc1	85*	i	100	-12
CCc1c(-c2ccc(Cl)cc2)ncn1Cc1cccc(-c2ccccc2)c1	15	i	/	/
COc1cc2[nH]c(=O)n(CCC(=O)N3CC=C(c4ccccc4)CC3)c(=O)c2cc1OC	2	i	97	/
N#CC(=C(O)CN1CCN(c2ccccc2F)CC1)c1nc(-c2ccc(Cl)cc2)cs1	-2	i	87	/
CCN(CC)CCSc1nnc2c3ccccc3n(CCc3ccccc3)c2n1	60*	i	87	-14
SMILES	Exocytosis inh	Myeloid diff 2	ABCB6 inh MLPCN	Exocytosis CP01
O=C(Nc1ccccc1Cl)c1sccc1-c1ccccc1	81*	i	95	-5
CCOc1ccc(-c2c(C(=O)N/N=C/c3c[nH]c4ccccc34)nnn2-c2nonc2N)cc1	8	i	96	/
CCCN(C(=O)c1cn(C)c(=O)c2ccccc12)c1ccccc1C	-6	i	99	/
CC(=O)NCc1ccc(C(=O)COC(=O)COc2ccc(Cl)c(C)c2)s1	0	i	95	/
N#Cc1cccc(CN2CCCN(Cc3ccc(F)cc3)S2(=O)=O)c1	85*	i	105	-6
CCN(Cc1ccccc1)CC(O)COC(c1ccc(OC)cc1)c1ccc(OC)cc1 (stereo unspecified)	66*	i	110	-11
CN(C(=O)c1cc(-c2cccs2)nn1-c1ccccc1)C1CCS(=O)(=O)C1 (stereo unspecified)	7	i	94	/
COc1ccc(OC)c(Nc2nc(-c3ccncc3)nc3ccccc23)c1	83*	i	102	-4
CCOC(=O)c1cnc2ccc(OCC)cc2c1N1CCN(c2ccccc2OC)CC1	0	i	95	/
CCNc1sc(S(C)(=O)=O)nc1S(=O)(=O)c1ccc(Cl)cc1	-2	i	97	/
Cc1c(C(=O)NCCC#N)sc(=O)n1Cc1ccc(C(=O)N(C)C)cc1	-6	i	97	/
Cc1ccc(N/C(N)=N/c2nc(C)cc(C)n2)cc1	-1	i	98	/

Screens from PubChem BioAssay.
